“And” between values parts separate entries of the source, which are not always exact repeats. Equal values may be shown once. The panel holds about 79,000 compounds, 15% with a hit somewhere; the sample as a whole holds those more often. The source made the active and inactive calls. Rule as the data show it: active = growth inhibition above about 70%; inactive = the rest.
How the values were obtained:
[1] = NCI Yeast Anticancer Drug Screen. Data for the rad50 strain (AID 155);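 also: 0% = growth of vehicle-only cultures of the same strain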; conditions: S. cerevisiae rad50 strain growth inhibition; at 50.0 µM; stronger effect = higher value
How it was run: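 Yeast carrying a defined DNA repair defect were exposed to test compounds, and growth was compared with vehicle-treated controls to give percent inhibition.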

[2] = NCI Yeast Anticancer Drug Screen. Data for the mec2-1 strain (AID 157); conditions: S. cerevisiae mec2-1 strain, at 50.0 µM, stronger effect = higher value
How it was run: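 Cells of the genetically defined mec2-1 yeast strain are incubated with test compound. Inhibition of growth is calculated against vehicle-treated controls.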

[3] = NCI Yeast Anticancer Drug Screen. Data for the sgs1 mgt1 strain (AID 161);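 also: 0% = growth of cultures given vehicle only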; conditions: S. cerevisiae sgs1 mgt1 strain, at 50.0 µM, stronger effect = higher value
How it was run: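 Inhibition of yeast growth, normalised to vehicle-treated controls, is reported for a strain bearing genetic alterations in DNA damage repair.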

[4] = NCI Yeast Anticancer Drug Screen. Data for the cln2 rad14 strain (AID 165);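 also: 0% = growth equal to vehicle treated cultures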; conditions: S. cerevisiae cln2 rad14 strain, at 50.0 µM, stronger effect = higher value
How it was run: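 The screen exposed genetically defined yeast (cln2 rad14) to test compounds and scored growth inhibition relative to vehicle-treated controls.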

[5] = NCI Yeast Anticancer Drug Screen. Data for the bub3 strain (AID 167); conditions: S. cerevisiae bub3 mutant strain, at 50.0 µM, stronger effect = higher value
How it was run: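 Compounds were applied to a genetically altered yeast strain carrying a cell-cycle control defect. Growth inhibition was scored against vehicle-treated controls.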

[6] = NCI Yeast Anticancer Drug Screen. Data for the mlh1 rad18 strain (AID 175); conditions: S. cerevisiae mlh1 rad18 strain growth inhibition; at 50.0 µM; stronger effect = higher value
How it was run: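 Compound-treated yeast growth, normalised to vehicle controls. Strain bears defined DNA repair mutations.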

Measured: growth inhibition

N[C@H]1C2C3CC4C5CC(C42)C1(c1ccccc1)C53 (stereo not given in full)
inactive: [1] -20.4% | [2] -5.25% | [3] -0.05% | [4] -5.2% | [5] -12% | [6] -6%

C1CCC(NC2CCCC2)C1
inactive: [1] 13.4% | [2] -0.5% | [3] 10.1% | [4] 11.7% | [5] -8.4% | [6] 5.45%

COc1cc2c(cc1O)CC1CC(=O)CCN1C2 (stereo not given)
inactive: [1] -3.4% | [2] 4.5% | [3] -12.1% | [4] -6.85% | [5] -10.8% | [6] -0.75%

O=c1[nH]cc(N=Cc2ccccc2Cl)c(=O)[nH]1.[Cl][Pt][Cl]
inactive: [1] 20.4% | [2] -5.75% | [3] -18.1% | [4] 1.95% | [5] 1.55% | [6] -9.05%

CCC[CH2][Sn]([CH2]CCN(C)C)([CH2]CCN(C)C)[CH2]CCN(C)C
inactive: [1] 38.5% | [2] 8.4% | [3] 12.8% | [4] 15.2% | [5] -1.95% | [6] 28.2%

CP1(=O)CCC23CCCCC21O3 (stereo not given)
inactive: [1] 7.9% | [2] -34.8% | [3] -2.3% | [4] -20.8% | [5] 11.7% | [6] -4.25%

O=C(O)c1ccccc1
inactive: [1] -11.1% and -31.2% | [2] -0.2% and -17.9% | [3] -14.8% and 33.1% | [4] -10.7% and -12% | [5] -20.5% and -3.8% | [6] -38.4% and 10.8%

NNC(=O)Nc1nn[nH]n1
inactive: [1] 1.75% and -6.75% | [2] 8.2% and 8.5% | [3] 10.2% and -6.75% | [4] -19.4% and 6% | [5] -15% and 12.6% | [6] 7.95% and -3.6%

CC12CCC(O)CC1CCC1C2CCC2(C)C(c3ccc(=O)oc3)CC3OC312 (stereo not given)
inactive: [1] 35.5% | [2] 31.5% | [3] 66.5% | [4] 48.5% | [5] 48.6% | [6] 60.9%

COC1C(=[N+]=[N-])C(=O)NC(=O)N1C (stereo not given)
inactive: [1] 21% | [2] -3.4% | [3] 34.9% | [4] -7.65% | [5] 20.3% | [6] 20.5%

C[CH2][Sn](=[O])[c]1ccccc1
inactive: [1] -21.9% | [2] -17.6% | [3] 3.3% | [4] 10.3% | [5] -0.9% | [6] -23.4%

CC(=O)OC1[C@H](n2ccnc2)C[C@H]2[C@@H]3CC=C4CC(N5CCCC5)CC[C@]4(C)[C@H]3CC[C@]12C (stereo not given in full)
inactive: [1] 2.1% | [2] -9.1% | [3] -29.9% | [4] 7.05% | [5] -48.8% | [6] -55.4%

NCCN.O=C([O-])C(=O)[O-].O=C([O-])C(=O)[O-].[Co+3].[K+]
inactive: [1] 0.2% | [2] -8.5% | [3] 10.2% | [4] 16.8% | [5] 5.1% | [6] -2.4%

CC1CC(C)(O)CC(C(O)CC2CC(=O)NC(=O)C2)C1=O (stereo not given)
inactive: [1] 55.9% | [2] 51% | [3] 48.2% | [4] 56.1% | [5] 67% | [6] 68.2%

C/C(=N\NC(N)=O)C(CN(C)C)C(c1ccccc1)c1c(O)c2ccccc2oc1=O (stereo not given)
inactive: [1] 15.8% | [2] 21.1% | [3] 15.6% | [4] 5% | [5] 9.7% | [6] 8%

COc1cc([C@@H]2c3cc4c(c(O)c3C[C@H]3COC(=O)[C@@H]32)OCO4)cc(OC)c1OC
inactive: [1] -5.65% and 13.2% | [2] 9.3% and 7.85% | [3] 2.65% and 2.95% | [4] 0.1% and 15.8% | [5] 15.4% and 23.4% | [6] 28.2% and 30.5%

CCc1ccc(CCN2CCCCC2)nc1
inactive: [1] -24.6% | [2] -21.4% | [3] -21.4% | [4] 6.75% | [5] -15.5% | [6] -1.6%

O=C1NC2(CCCCC2)C(=O)N1CCCCCN(CCCl)CCCl
inactive: [1] 22.8% | [2] 18.4% | [3] 2.1% | [4] -25.4% | [5] -9.75% | [6] -0.3%

COc1ccc(C(C)N)cc1 (stereo not given)
inactive: [1] -47.4% | [2] -5.3% | [3] -10.4% | [4] -11.2% | [5] -4.3% | [6] -2.9%

CC[N+](C)(CC)CCC(C(=O)NC)(c1ccccc1)c1ccccc1
inactive: [1] -2.45% | [2] -1.35% | [3] -22.8% | [4] -34.6% | [5] 0.05% | [6] -19.1%

O=S(=O)(F)c1cc(Cl)c(S)cc1Cl
inactive: [1] 7.75% | [2] -1.85% | [3] 4.2% | [4] 16.1% | [5] -1.55% | [6] -2.45%

CCOP(=O)(OCC)C(C)(C)OC(=O)NC(F)(F)F
inactive: [1] -18.7% | [2] -15.2% | [3] -2.25% | [4] 5.25% | [5] -10.1% | [6] 3%

C/C(=N\N=C(N)N)C(CN1CCCCC1)C(c1ccccc1)c1c(O)c2ccccc2oc1=O (stereo not given)
inactive: [1] 13.7% | [2] -2.6% | [3] 10.6% | [4] 24.4% | [5] 28.9% | [6] 16.9%

CCN1CN(c2ccccc2)C2(CCN(CC(CC3OCCO3)c3ccc(F)cc3)CC2)C1=O (stereo not given)
inactive: [1] 28.5% | [2] 32.2% | [3] 51.9% | [4] 13.6% | [5] 47% | [6] 44.6%

O=C(CN1CC1)NCCCCCCCNC(=O)CN1CC1
inactive: [1] -13.4% | [2] 3.5% | [3] 1.6% | [4] 8.15% | [5] -4.15% | [6] 25.4%

O=C(N/N=C/c1cc(Br)cc(Br)c1[O-])c1ccccc1O.O=C(N/N=C/c1cc(Br)cc(Br)c1[O-])c1ccccc1O.[Fe+2]
inactive: [1] 20.4% | [2] 21.7% | [3] 52% | [4] -34.8% | [5] 34.4% | [6] 43.8%

CC12CC3OC(=O)C1COC14OC5(C2C1=O)C(O)(CCC1C4CC(O)C2(O)CC=CC(=O)C12C)C(=O)OC35C (stereo not given)
inactive: [1] 5.85% | [2] 7.95% | [3] 8.3% | [4] 11.2% | [5] -1.3% | [6] -40.8%

Cc1cc(N(CCCl)CCCl)ccc1CN1CCCN(Cc2ccc(N(CCCl)CCCl)cc2C)C1c1ccccc1O
inactive: [1] 0.25% | [2] 14.5% | [3] 11.1% | [4] -4.5% | [5] 0.05% | [6] 31.9%

C=CCN(CC=C)C1CCOC(OC)C1O (stereo not given)
inactive: [1] -19.4% | [2] -20.5% | [3] -9.35% | [4] -5.05% | [5] -12% | [6] -14.2%

[N-]=[N+]=NC1=C(N=[N+]=[N-])c2cccc3cccc(c23)C1=O
active: [6] 81.9%
inactive: [1] 46.3% | [2] 29.1% | [3] 55.3% | [4] 55.6% | [5] 21.1%

CN(C)C(=O)Oc1c(-c2ccccc2)c(=O)n2c3ccccc3n3c(=O)n(C)c(=O)c1c23
inactive: [1] 21.8% | [2] 23.4% | [3] -0.9% | [4] 17.1% | [5] 11.7% | [6] 19.8%

CCOS(=O)OCC
inactive: [1] 19% | [2] 0.35% | [3] -26.1% | [4] 17.9% | [5] 17.6% | [6] 9.2%

CC1(C)Cc2cccc(C=C(C#N)C#N)c2O1
inactive: [1] 6.9% | [2] 20.6% | [3] 3.25% | [4] -63.5% | [5] -6.85% | [6] -3.25%

Cc1cccc(-n2c(C)nc3ccccc3c2=O)c1C
inactive: [1] -15.2% | [2] -1.1% | [3] -3.35% | [4] -2.6% | [5] -0.6% | [6] -13.1%

CN1C(=O)C(C)(C2=CCCCC2)C(=O)NC1=S (stereo not given)
inactive: [1] 1.55% | [2] 1.65% | [3] 11.8% | [4] -17.4% | [5] -1.9% | [6] 11.9%

CC1(O)CCC(O)CC1CC(=O)O (stereo not given)
inactive: [1] 11.8% | [2] 8.5% | [3] 9.45% | [4] 22.1% | [5] -0.15% | [6] 11.4%

C[As+](C)(C)c1cccc(N)c1
inactive: [1] -1.6% | [2] -6.6% | [3] -10.1% | [4] -14.8% | [5] -1% | [6] 0.45%

COC(=O)c1ccc(C=C(C#N)C#N)cc1
inactive: [1] -5.75% | [2] -2.6% | [3] -27.9% | [4] 30.6% | [5] 2.45% | [6] -21%

CC([NH-])C(=O)O.CC([NH-])C(=O)O.[Cu+2] (stereo not given)
inactive: [1] -0.95% | [2] 11.3% | [3] 15.6% | [4] -40.1% | [5] -15.9% | [6] 19.6%

CCC1CN2CCc3cc(OC)c(OC)cc3C2CC1CC1c2cc(OC)c(OC)cc2CCN1C(=O)C(N)Cc1ccccc1 (stereo not given)
inactive: [1] -8.25% | [2] -0.5% | [3] -2.3% | [4] -3.05% | [5] -5.05% | [6] 8.5%

From PubChem BioAssay (NCI)
